Unmarked numbers belong to inactive results. The rule behind the calls is not given here.
molecular target: Pantothenate synthetase (Mycobacterium tuberculosis (strain ATCC 25618 / H37Rv)) (UniProt P9WIL5); assay: Coupled enzyme confirmation of inhibitors against recombinant Mtb PanC (AID 375); conditions: coupled enzyme assay; at 10 µM, hits give high values;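 note: 0% = full reaction with vehicle and 100% = no enzyme background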
Sequence (P9WIL5 whole entry, looked up): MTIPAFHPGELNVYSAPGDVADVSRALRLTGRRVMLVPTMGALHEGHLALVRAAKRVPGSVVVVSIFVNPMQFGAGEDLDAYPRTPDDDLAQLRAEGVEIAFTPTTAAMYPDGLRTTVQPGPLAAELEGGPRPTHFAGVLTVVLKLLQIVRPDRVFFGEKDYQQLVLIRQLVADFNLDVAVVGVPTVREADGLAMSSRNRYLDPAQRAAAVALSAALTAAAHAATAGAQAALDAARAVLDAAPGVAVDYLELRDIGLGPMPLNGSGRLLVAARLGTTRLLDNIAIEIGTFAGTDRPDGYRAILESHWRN

SMILES	inhibition [%]
COc1ccc(OC)c(S(=O)(=O)N2CCC(C(=O)NCC3CCCO3)CC2)c1 (configuration not stated)	7
CS(=O)(=O)NCc1ccc(C(=O)NCc2ccccc2)cc1	4
COC(=O)C1=C(C)NC(=O)C1(NC(=O)CN1CCCC1=O)C(F)(F)F (configuration not stated)	5
Cc1ccccc1C(=O)NC1CCN(Cc2nnnn2CCc2ccccc2)CC1	14
Cc1ccccc1-c1nc(CN2CCC(C(=O)NCc3cccnc3)CC2)c(C)o1	0
O=C1C(Cl)=C(N2CCCCC2)C(=O)N1c1ccccc1Cl	7
CCOC(=O)C1CCN(c2c(NC3CCCCCCC3)c(=O)c2=O)CC1	3
N#CCc1ccc(NC(=O)Nc2cccc(Cl)c2)cc1	0
c1ccc(CCn2nnnc2CN2CCN(C3CCCC3)CC2)cc1	2
COCC(=O)N(c1ccc(C(C)C)cc1)C1C=CS(=O)(=O)C1 (configuration not stated)	0
O=C1OCc2cc(NC(=O)C3CCCO3)ccc21 (configuration not stated)	5
CCOC(=O)CSC1=Nc2ccccc2C2=NC(CC(=O)NCc3ccc(OC)cc3)C(=O)N12 (configuration not stated)	2
O=C(O)c1cnn2c1NC(c1ccc(F)cc1)CC2C(F)(F)F (configuration not stated)	2
CCOC(=O)C1CCCN(C(=O)CNS(=O)(=O)c2ccc(Br)s2)C1 (configuration not stated)	8
COc1cccc(-c2nc(CS(=O)(=O)CC(=O)Nc3cc(C)ccc3C)c(C)o2)c1	0
CCNC(=O)CC(=O)Nc1ccccc1C(=O)O	0
N#Cc1c(N)c(C(=O)c2ccccc2)n2c1CCCC2	6
